AT treatment: candidate therapy for ataxia-telangiectasia. F2112 A-T fibroblasts, KAP-1 phosphorylation AlphaLISA; neocarzinostatin DNA damage 30 min before lysis. Potency, µM (doses to about 57.5 µM), inactives show at the highest dose activation, hits mostly activators. hit rate 0.19% among 320,000. AID 485349; also: potency is read from the fitted curve at half-maximal effect; % of control where 0% means no effect; nearly all actives have a fitted effect of over 45% in size
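ATM-like activity read as KAP-1 phosphorylation via AlphaLISA donor/acceptor antibody pairs after lysis and 6 hr at 25C. Cells were ATM-null patient fibroblasts (F2112, hTERT), dosed 60 min, then exposed to the DSB inducer NCS for 30 min.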
Nrf2 block: blocks Nrf2 signaling; Potency, µM (titrated, usually from 46 µM), without a hit: at the highest dose activity change, negative = inhibition, actives largely listed as inhibitors; A549 ARE-Fluc reporter, luciferase luminescence, 18-24 h; hit rate 2.1% among 360,000; also: potency is read from the fitted curve at half-maximal effect; % is scaled to controls: 0 for no effect and ±100 for the full control effect; nearly all actives have a fitted effect of over 60% in size
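Nrf2 function is reported as luminescence of an ARE-controlled luciferase in A549 cells. Compounds were tested at several concentrations, and a CellTiter-Fluor read on the same wells flagged cytotoxicity.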
Nrf2 ARE act: activates Nrf2 signaling | AREc32 ARE-luciferase reporter (MCF7-derived line), luminescence, 24 h | Potency, µM (doses to about 46.1 µM), for the others: top-dose activation, actives largely listed as activators | hit rate 0.31% among 410,000; also: potency is read from the fitted curve at half-maximal effect; % of control where 0% means no effect; nearly all actives have a fitted effect of over 65% in size
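Each well held 1000 AREc32 cells, which were incubated with compound for 24 hr at 37 deg C after overnight attachment, and ARE reporter activity was quantified by firefly luciferase luminescence.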
A549 tox: counter-screen for Nrf2 inhibitors: cytotoxicity in A549 cells; A549 ARE-Fluc cells, CellTiter-Fluor viability, 18-24 h; Potency, µM (highest dose often 46 µM), for inactives: top-dose activity change, negative = cytotoxicity, most hits filed as inhibitors; hit rate 0.16% among 390,000; AID 504648; also: potency is read from the fitted curve at half-maximal effect; % is scaled to controls: 0 for no effect and ±100 for the full control effect
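A549 ARE_Fluc cells in 5% FBS OPTI-MEM were exposed to compounds in concentration-response for 18-24 h at 37 deg C. Viability was read by CellTiter-Fluor fluorescence (Ex 405/Em 525) after 30 min, before the luciferase read.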
TCR activator: activators of T cell receptors; primary human leukocytes, anti-CD3, IL-2 HTRF, 48 h; Potency, µM (doses to about 9.22 µM), without a hit: top-dose activation of IL-2 secretion, actives largely listed as activators; 330,000 tested, under 10 active; AID 504894; also: % of control where 0% means no effect
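IL-2 produced over 48 hr by a-CD3 bead-stimulated primary human leukocytes exposed to compounds was detected with a homogeneous time-resolved FRET immunoassay, 665nm acceptor signal after 320nm excitation.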
CCT chaperon mod: cytosolic chaperonin activity modulation; purified chaperonin ATPase assay, HTRF ADP detection, 30 min; hit rate 0.3% among 360,000; activity change, % (concentration not given with the values), hits read low; in the data active = activity change below about -30%; also: % is scaled to controls: 0 for no effect and ±100 for the full control effect
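First, chaperonin was dispensed at 40 nM or 20 nM final depending on batch activity. Next, compounds were pinned at 76 uM and ATP added at 10 uM. After 30 min at 37 °C, ADP detection reagents ran 30 min at ambient temperature.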
* hit, by the source's call; ! = repeats disagree; [ ] = another dose, or the depositor's remark. An excerpt weighted towards active compounds, which were near 2.6% of everything screened. Unless noted, calls follow the shape of the dose curve; as a rule, active = well fitted curve in the direction sought with a large enough effect; inconclusive = small, poorly fitted or top-dose-only effect, or another doubt; inactive = no such curve, though single readings can be large; an effect the other way counts as inactive or inconclusive.

How did C=CCN(c1ccccc1OC)S(=O)(=O)c1cccc(C(=O)OCC(=O)c2c(N)n(C)c(=O)n(C)c2=O)c1 do in these assays?
Nrf2 block: 20.6µM*; Nrf2 ARE act: 2.6%; A549 tox: 0.6%; TCR activator: -0.2%; CCT chaperon mod: -3.5

How did Cc1ccc(CNC(=O)c2cc3sccc3n2Cc2ccc(Cl)cc2)cc1 do in these assays?
Nrf2 block: -9.4%; Nrf2 ARE act: -0.5%; A549 tox: -0.5%

How did Cc1cc2c(s1)c1cnn(Cc3ccccc3Br)c(=O)c1n2C do in these assays?
Nrf2 block: 5.4%; A549 tox: -10.8%

How did COc1ccc(NC(=O)/C=C/c2ccc(OC(F)F)cc2)cn1 do in these assays?
AT treatment: -5.3%; Nrf2 block: 18.4µM*; Nrf2 ARE act: 4.0%; A549 tox: -18.2%; TCR activator: -1.8%; CCT chaperon mod: -2.7

How did COc1ccc(-c2cc(=O)c3ccccc3o2)cc1 do in these assays?
AT treatment: 13.5%; Nrf2 block: 29.0%; Nrf2 ARE act: inconclusive; A549 tox: 5.6%; TCR activator: 3.0%; CCT chaperon mod: -45.8*

How did NC(=S)NN=C1CCCCCCCCC1 do in these assays?
Nrf2 block: 0.0%; Nrf2 ARE act: 4.6%; A549 tox: 7.7%; TCR activator: 8.6%; CCT chaperon mod: 0.2

What do the screens show for `O=C(NC(=S)Nc1cccnc1Cl)c1ccco1`?
AT treatment: -4.5%; Nrf2 block: inconclusive; Nrf2 ARE act: 12.6µM*; A549 tox: 14.1%; TCR activator: 5.3%; CCT chaperon mod: -0.9

How did O=C(CN1C=NS(=O)(=O)c2ccccc21)Nc1ccc(Br)cc1 do in these assays?
Nrf2 ARE act: -1.1%; A549 tox: 3.3%

What do the screens show for `Cc1nc(-c2cccc(NC(=O)Nc3ccc([N+](=O)[O-])cc3)c2)no1`?
Nrf2 ARE act: -0.1%; A549 tox: inconclusive

Results for Fc1ccc(NC(=S)Nc2ccc(Br)cc2)cc1 ?
AT treatment: 6.7%; Nrf2 block: 18.4µM*; Nrf2 ARE act: 2.5%; A549 tox: inconclusive; TCR activator: 2.5%[46.1 µM]; CCT chaperon mod: -3.2

Results for COc1ccccc1C(=O)NCCC(=O)N(C)Cc1ccc(C)o1 ?
AT treatment: 5.4%; Nrf2 block: 8.1%; Nrf2 ARE act: -0.1%; A549 tox: -2.2%; TCR activator: -4.1%; CCT chaperon mod: 2.4

Results for COc1ccc(S(=O)(=O)N2CCCCCC2)cc1NC(=O)Cc1cc(OC)c(OC)c(OC)c1 ?
AT treatment: 5.8%; Nrf2 block: -24.4%; Nrf2 ARE act: 0.0%; A549 tox: -3.8%; TCR activator: -5.8%[46.1 µM]; CCT chaperon mod: -2.0

How did Cc1nc2ccccc2c(=O)n1NS(C)(=O)=O do in these assays?
AT treatment: -5.8%; Nrf2 ARE act: -0.7%; A549 tox: 2.4%; TCR activator: 6.2%; CCT chaperon mod: -10.5

Results for CCOC(=O)N1CCN(Cc2nc3cc(NC(=O)c4ccco4)ccc3n2C)CC1 ?
AT treatment: -18.5%; Nrf2 block: 1.9%; Nrf2 ARE act: 0.7%; A549 tox: 1.3%; TCR activator: 8.1%; CCT chaperon mod: -57.8*

How did c1ccc(-c2cnc(-c3ccccn3)nn2)cc1 do in these assays?
Nrf2 block: inconclusive; Nrf2 ARE act: inconclusive; A549 tox: -2.3%; TCR activator: -4.5%; CCT chaperon mod: 1.2

Results for O=c1[nH]c(/C(Cl)=C/c2cc(Cl)ccc2O)nc2cc(Cl)ccc12 ?
AT treatment: -5.1%; Nrf2 block: -12.7%; Nrf2 ARE act: 8.91µM*; A549 tox: -9.0%; TCR activator: 1.0%; CCT chaperon mod: 0.8

What do the screens show for `Cc1cc(Br)ccc1OCC(=O)N(Cc1nc(-c2ccccc2)no1)C(C)C`?
AT treatment: 6.8%; Nrf2 block: 18.4µM*; Nrf2 ARE act: 0.6%; A549 tox: -1.7%; TCR activator: 2.6%; CCT chaperon mod: 0.2

How did COCCNC(=O)CN(C(=O)CCC(=O)Nc1ccccn1)c1cc(C)ccc1C do in these assays?
AT treatment: 0.3%; Nrf2 block: -1.7%; Nrf2 ARE act: -0.3%; A549 tox: -4.5%; TCR activator: -1.2%; CCT chaperon mod: -1.5

How did Fc1ccc2c(c1)-c1nc(-c3ccccc3)cc(-c3ccccc3)c1CO2 do in these assays?
Nrf2 block: 5.9%; Nrf2 ARE act: 0.4%; A549 tox: 0.1%

Results for Cc1ccc(N(Cc2cccs2)C(=O)C(C)Oc2ccc(Cl)c(C)c2)cc1 (stereo not given) ?
Nrf2 block: inconclusive; Nrf2 ARE act: -0.8%; A549 tox: -0.5%

How did COc1ccc(-c2cc(=Nc3ccc(C)cc3)c3ccccc3o2)cc1 do in these assays?
AT treatment: 1.3%; Nrf2 block: inconclusive; Nrf2 ARE act: 1.8%; A549 tox: -5.7%; TCR activator: -6.4%; CCT chaperon mod: 1.3

What do the screens show for `CN(C)S(=O)(=O)c1cccc(NC(=O)CSc2nc3ccccc3n2-c2ccccc2)c1`?
AT treatment: -1.6%; Nrf2 block: 18.4µM*; Nrf2 ARE act: 2.1%; A549 tox: inconclusive; TCR activator: 3.0%[46.1 µM]; CCT chaperon mod: 0.3

What do the screens show for `CCCNC(=O)NS(=O)(=O)c1ccc(Cl)cc1`?
AT treatment: -11.9%; Nrf2 block: 27.7%; Nrf2 ARE act: 1.7%; A549 tox: 6.4%; TCR activator: -1.9%; CCT chaperon mod: 0.9

How did Cc1cc(NC(=O)c2cncc(Br)c2)ccc1NC(=O)c1cc2ccccc2o1 do in these assays?
AT treatment: 2.6%; Nrf2 block: 13µM*; Nrf2 ARE act: -0.1%; A549 tox: inconclusive; TCR activator: -5.4%; CCT chaperon mod: -2.2

What do the screens show for `Cc1nc(-c2ccc(S(=O)(=O)N3CCN(CCc4ccccc4)CC3)s2)cs1`?
AT treatment: -5.8%; Nrf2 block: 23.1µM*; Nrf2 ARE act: -0.4%; A549 tox: -6.9%; TCR activator: 0.0%; CCT chaperon mod: -2.5

Results for N#Cc1c(-c2ccccc2)cc(-c2ccccc2)[nH]c1=O ?
AT treatment: 0.794µM*; Nrf2 block: 1.0%; Nrf2 ARE act: inconclusive; A549 tox: -1.7%; TCR activator: -5.8%; CCT chaperon mod: 1.5

Screens deposited in PubChem by National Center for Advancing Translational Sciences (NCATS).
